Measured values from the antibiotic and cytotoxicity screens of Wong et al. (2023).
About 1,500 (3.8%) of roughly 39,000 compounds were called active. The full list was thinned out, with actives kept by preference.

These compounds were tested on HSkMC (human skeletal muscle cells) (assay: cytotoxicity call (relative viability < 0.9)). Settings: 10 µM.

| Compound | cytotoxicity call |
| --- | --- |
| C[C@@H]1CCCCO[C@H](CN(C)CC2CCCCC2)[C@H](C)CN([C@H](C)CO)C(=O)c2cc(NC(=O)Nc3ccc(C(F)(F)F)cc3)ccc2O1 | active |
| COc1ccc2nc3cc(Cl)ccc3c(Nc3cc(CN4CCCC4)c(O)c(CN4CCCC4)c3)c2n1.O=P(O)(O)O.O=P(O)(O)O.O=P(O)(O)O.O=P(O)(O)O | inactive |
| COc1ccccc1CN(C)C[C@@H]1OCc2ccccc2-c2c(n(C)c3ccccc23)C(=O)N([C@@H](C)CO)C[C@@H]1C | inactive |
| Cc1noc(C)c1NC(=O)N(C)C[C@H]1Oc2ccc(NC(=O)CCCN(C)C)cc2C(=O)N([C@@H](C)CO)C[C@@H]1C | inactive |
| C[C@@H]1CN([C@@H](C)CO)C(=O)c2cccc(NC(=O)Nc3ccc(C(F)(F)F)cc3)c2O[C@H]1CN(C)Cc1ccccc1 | active |
| C[C@@H]1CN([C@H](C)CO)C(=O)c2cc(NC(=O)Cc3cn(C)c4ccccc34)ccc2O[C@H]1CN(C)Cc1ccc(C(F)(F)F)cc1 | inactive |
| C[C@H](CO)N1C[C@H](C)[C@H](CN(C)C(=O)Nc2ccc(F)cc2)Oc2ccc(NC(=O)C3CC3)cc2CC1=O | inactive |
| C[C@@H]1CN([C@@H](C)CO)C(=O)c2cccc(NC(=O)c3ccncc3)c2O[C@H]1CN(C)Cc1ccc(C(=O)O)cc1 | inactive |
| CC1(C)C=Cc2c(c3c(c4c(=O)c(-c5ccc(O)c(O)c5)coc24)OC(C)(C)CC3)O1 | inactive |
| CC(C)CC#Cc1ccc2c(c1)O[C@@H](CN(C)S(=O)(=O)c1ccc(F)cc1)[C@@H](C)CN([C@@H](C)CO)S2(=O)=O | inactive |
| C[C@@H]1CN([C@H](C)CO)C(=O)c2cccc(NC(=O)c3cnccn3)c2O[C@@H]1CN(C)CC1CCCCC1 | inactive |
| C[C@@H]1CCCCO[C@H](CN(C)C(=O)c2ccccc2)[C@H](C)CN([C@@H](C)CO)C(=O)c2cc(NC(=O)Cc3ccccc3)ccc2O1 | inactive |
| C[C@H]1CN([C@@H](C)CO)C(=O)c2cccc(NC(=O)Nc3cccc4ccccc34)c2O[C@H]1CN(C)C(=O)Nc1ccccc1 | inactive |
| COc1ccc(CN(C)C[C@@H]2Oc3c(NC(=O)Nc4ccc(C(F)(F)F)cc4)cccc3C(=O)N([C@@H](C)CO)C[C@H]2C)cc1 | active |
| Cc1ccc(S(=O)(=O)Nc2ccc3c(c2)C(=O)N([C@@H](C)CO)C[C@@H](C)[C@H](CN(C)Cc2ccc(Cl)c(Cl)c2)O3)cc1 | inactive |
| C[C@@H]1CN([C@@H](C)CO)C(=O)Cc2cc(NC(=O)Nc3ccc(C(F)(F)F)cc3)ccc2O[C@H]1CN(C)C(=O)Nc1ccc(F)cc1 | inactive |
| CCOc1ccc(S(N)(=O)=O)cc1 | inactive |
| CN1C(=O)c2cc(NC(=O)c3ccc(C(F)(F)F)cc3)ccc2OC[C@@H]2O[C@@H](CC(=O)NC3Cc4ccccc4C3)CC[C@@H]21 | inactive |
| C=CC[C@H](CC(=O)N[C@@H](CO)Cc1ccccc1)C(=O)N[C@@H](COC(=O)[C@@H](CC=C)Cc1ccc(F)cc1)Cc1c[nH]c2ccccc12 | inactive |
| CC(=O)OC1CC2C(C)(C)C=CCC2(C)C2CCC3(C)C(c4ccoc4)OC(=O)C4OC43C12C (stereo not drawn) | inactive |
| COCC(=O)N(C)C[C@H]1Oc2cc(C#Cc3cccnc3)ccc2S(=O)(=O)N([C@H](C)CO)C[C@H]1C | inactive |

| Compound | cytotoxicity call |
| --- | --- |
| C[C@H]1CN([C@@H](C)CO)C(=O)c2cc(NC(=O)Cn3cnnn3)ccc2O[C@@H]1CN(C)Cc1ccc(-c2ccccc2)cc1 | inactive |
| O=C1CN(S(=O)(=O)Cc2ccccc2)C[C@H]2[C@H](c3ccc(C#Cc4ccc(F)cc4)cc3)[C@H](CO)N12 | active |
| C[C@H](CO)N1C[C@H](C)[C@@H](CN(C)C(=O)c2cc(Cl)cc(Cl)c2)OCc2ccccc2-c2c(n(C)c3ccccc23)C1=O | active |
| C[C@@H]1CN([C@@H](C)CO)C(=O)c2cc(NS(=O)(=O)c3ccc(Cl)cc3)ccc2O[C@@H]1CN(C)Cc1ccc(Oc2ccccc2)cc1 | active |
| Cn1cc(CN2CCC(C(=O)N[C@@H](c3ccc(F)cc3)c3ccc4ccccc4n3)CC2)c2ccccc21 | active |
| C[C@@H]1CN([C@H](C)CO)C(=O)Cc2cc(NS(=O)(=O)c3ccccc3)ccc2O[C@@H]1CN(C)Cc1ccc(Oc2ccccc2)cc1 | active |
| Cc1noc(C)c1NC(=O)N(C)C[C@H]1Oc2ccc(NC(=O)NC(C)C)cc2C(=O)N([C@H](C)CO)C[C@@H]1C | inactive |
| C[C@@H]1CN([C@@H](C)CO)C(=O)c2cccc(NC(=O)Nc3ccc(C(F)(F)F)cc3)c2O[C@H]1CN(C)C(=O)NC1CCCCC1 | active |
| CC1CC(OC(=O)C(O)c2ccccc2)CC(C)(C)C1 (stereo not drawn) | inactive |
| C[C@@H]1CN([C@@H](C)CO)C(=O)c2cc(NS(=O)(=O)c3ccc(Cl)cc3)ccc2O[C@H]1CN(C)Cc1ccc(-c2ccccc2)cc1 | active |
| Cc1cccc2c3c(ccc12)C1=C(C(=O)C3=O)C(C)CO1 (stereo not drawn) | inactive |
| Cc1noc(C)c1NC(=O)Nc1ccc2c(c1)C(=O)N([C@@H](C)CO)C[C@H](C)[C@@H](CN(C)Cc1ccc(C(F)(F)F)cc1)O2 | inactive |
| O=C(O)CC[C@H]1CCCCN1 | inactive |
| C[C@@H]1CN([C@H](C)CO)C(=O)c2cc(C#Cc3ccccc3F)cnc2O[C@@H]1CN(C)C(=O)Cc1ccncc1 | inactive |
| CCN1C(=O)CS/C1=N\N1CCOCC1 | inactive |
| C[C@@H]1CCCCO[C@H](CN(C)C(=O)Nc2cccc3ccccc23)[C@H](C)CN([C@@H](C)CO)C(=O)c2cc(NC(=O)C3CCCCC3)ccc2O1 | inactive |
| COc1ccc(S(=O)(=O)Nc2ccc3c(c2)C(=O)N([C@@H](C)CO)C[C@H](C)[C@@H](CN(C)Cc2ccc(Cl)c(Cl)c2)OCCCC[C@H](C)O3)cc1 | inactive |
| C[C@H](CO)N1C[C@H](C)[C@@H](CN(C)C(=O)Nc2ccc(C(C)(C)C)cc2)OCc2cn(nn2)CCCC1=O | inactive |
| C[C@@H]1CN([C@H](C)CO)C(=O)c2cccc(NS(=O)(=O)c3ccc(F)cc3)c2O[C@H]1CN(C)C(=O)Nc1ccc(C(F)(F)F)cc1 | inactive |
| O=C([O-])C(O)C(O)C(O)C(O)CO.[Na+] (stereo not drawn) | inactive |
| COc1ccc(-c2cccc(-c3nc(C(=O)NCC(F)(F)F)cc4c3[C@H](CCO)N([S@@](=O)C(C)(C)C)C4)c2)cc1 | inactive |

| Compound | cytotoxicity call |
| --- | --- |
| CO[C@@H](CN(C)S(=O)(=O)c1cccc(Cl)c1)[C@@H](C)CN([C@H](C)CO)S(=O)(=O)c1cccc(Cl)c1 | inactive |
| CS(=O)(=O)N1CC[C@]2(COCc3cnc(N4CCOCC4)nc32)C1 | inactive |
| O=C(N[C@@H](c1ccccc1)c1ccc2ccccc2n1)C1CCN(CCOc2ccc(Cl)cc2)CC1 | inactive |
| C[C@@H]1CCCCO[C@@H](CN(C)C(=O)CCC(F)(F)F)[C@@H](C)CN([C@@H](C)CO)C(=O)c2cc(NC(=O)Cc3ccccc3)ccc2O1 | inactive |
| C[C@@H]1CN([C@@H](C)CO)S(=O)(=O)c2ccc(C#CCN(C)C)cc2O[C@@H]1CN(C)C(=O)CN(C)C | inactive |
| C[C@@H]1CN([C@@H](C)CO)C(=O)c2cc(NC(=O)Nc3ccc(C(F)(F)F)cc3)ccc2O[C@@H](C)CCCCO[C@H]1CN(C)C(=O)Nc1cccc2ccccc12 | inactive |
| CC(C)CC#Cc1cnc2c(c1)C(=O)N([C@@H](C)CO)C[C@@H](C)[C@H](CN(C)S(=O)(=O)c1cn(C)cn1)O2 | inactive |
| C[C@H]1CN([C@@H](C)CO)S(=O)(=O)c2ccc(/C=C/c3ccccc3)cc2O[C@@H]1CN(C)C(=O)Nc1cc(F)ccc1F | inactive |
| COc1ccc2c3c([nH]c2c1)[C@H](CO)N(CC1CCCC1)C[C@]13CCN(CC1)C(=O)c1ccc(cc1)F | active |
| C[C@H](CO)N1C[C@H](C)[C@H](CN(C)Cc2ccc(-c3ccccc3)cc2)Oc2ccc(NS(=O)(=O)c3ccc(F)cc3)cc2C1=O | inactive |
| COc1ccc(-c2ccc3n(c2=O)C[C@@H]2[C@@H](CO)[C@H](C(=O)NCC4CC4)[C@H]3N2S(C)(=O)=O)cc1 | inactive |
| C[C@@H]1CN([C@@H](C)CO)C(=O)c2cc(NC(=O)Nc3cccc4ccccc34)ccc2O[C@@H]1CN(C)C(=O)Nc1cccc2ccccc12 | active |
| Cc1ccc(S(=O)(=O)N(C)C[C@@H]2Oc3ccc(NC(=O)Nc4ccc(C(F)(F)F)cc4)cc3C(=O)N([C@@H](C)CO)C[C@H]2C)cc1 | inactive |
| COc1ccc(S(=O)(=O)Nc2ccc3c(c2)CC(=O)N([C@H](C)CO)C[C@@H](C)[C@@H](CN(C)Cc2ccc(-c4ccccc4)cc2)O3)cc1 | active |
| COc1cc(N2CCC(N3CCN(C)CC3)CC2)ccc1Nc1ncc(Cl)c(Nc2ccccc2S(=O)(=O)C(C)C)n1 | active |
| C[C@@H]1CCCCO[C@@H](CN(C)CC2CCCCC2)[C@@H](C)CN([C@@H](C)CO)C(=O)c2cc(NC(=O)CCCN(C)C)ccc2O1 | inactive |
| C[C@@H]1CN([C@@H](C)CO)S(=O)(=O)c2ccc(-c3cncnc3)cc2O[C@H]1CN(C)C(=O)Cc1cccnc1 | inactive |
| C[C@H](CO)N1C[C@H](C)[C@H](CN(C)Cc2ccc(-c3ccccc3)cc2)Oc2ccc(NS(=O)(=O)c3ccc(F)cc3)cc2CC1=O | active |
| Cc1ccc2sc(C(=O)O)cc2c1 | inactive |
| Cc1noc(C)c1NC(=O)Nc1ccc2c(c1)C(=O)N([C@H](C)CO)C[C@@H](C)[C@H](CN(C)Cc1ccc(-c3ccccc3)cc1)O2 | inactive |
| C[C@@H]1CN([C@H](C)CO)S(=O)(=O)c2ccc(C#CC3CCCC3)cc2O[C@H]1CN(C)C(=O)Cc1ccncc1 | inactive |
